Measured values as given in the supplement of paper PMC6555819.

Experiments:
Experiment in all cases: PBM binding z-score (relative to random genomic background probes); higher = stronger binding; sequences stand for … in GC…GCGATTGACAGCGTAGAATGAAGG
[1] = tested on: FXR:RXRa (NR concentration 270 nM, RXRa partner concentration 90 nM)
How it was run: (§1)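 Probes were double-stranded and carried 34-nt variable regions with direct-repeat seeds, single-nucleotide variants, half-site ablations and random human genomic background sequences, printed on custom Agilent 4×180K protein-binding microarrays. Arrays were incubated 1 h with ligand-free nuclear receptor dimers in PBS pH 7.4, 2% milk, 0.02% Triton X-100, 1 mM DTT, 0.2 mg/mL BSA and 0.4 mg/ml salmon testes DNA. Antibodies against each partner (one per run) detected binding, and scanned fluorescence was regression-normalized. Binding z-scores use the random background probes as reference.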

[2] = tested on: LXRa:RXRa (NR concentration 270 nM, RXRa partner concentration 90 nM)
How it was run: as §1

[3] = tested on: LXRa homodimer (NR concentration 270 nM)
How it was run: as §1

[4] = tested on: LXRb:RXRa (NR concentration 270 nM, RXRa partner concentration 90 nM)
How it was run: as §1

[5] = tested on: LXRb homodimer (NR concentration 270 nM)
How it was run: as §1

[6] = tested on: PPARa:RXRa (NR concentration 270 nM, RXRa partner concentration 90 nM)
How it was run: as §1

[7] = tested on: PPARg:RXRa (NR concentration 180 nM, RXRa partner concentration 90 nM)
How it was run: as §1

[8] = tested on: PPARg:RXRa 270nM:90nM, anti-RXR (NR concentration 270 nM, RXRa partner concentration 90 nM)
How it was run: as §1

[9] = tested on: PPARg:RXRa 30nM:10nM, anti-RXR (NR concentration 30 nM, RXRa partner concentration 10 nM)
How it was run: as §1

[10] = tested on: PPARg:RXRa 90nM:30nM, anti-RXR (NR concentration 90 nM, RXRa partner concentration 30 nM)
How it was run: as §1

[11] = tested on: PPARg:RXRa DBDmut IVT, anti-RXR (DBD mutation: RXRa K156A/R161A, NR concentration 270 nM, RXRa partner concentration 90 nM)
How it was run: as §1

[12] = tested on: PPARg:RXRa IVT, anti-PPARg (NR concentration 270 nM, RXRa partner concentration 90 nM)
How it was run: as §1

[13] = tested on: PPARg DBDmut:RXRa IVT, anti-PPARg (DBD mutation: PPARg1 K132A/R137A, NR concentration 270 nM, RXRa partner concentration 90 nM)
How it was run: as §1

[14] = tested on: PPARg DBDmut IVT, anti-PPARg (DBD mutation: PPARg1 K132A/R137A, NR concentration 270 nM)
How it was run: as §1

[15] = tested on: PPARg homodimer (NR concentration 180 nM)
How it was run: as §1

[16] = tested on: PXR:RXRa (NR concentration 270 nM, RXRa partner concentration 90 nM)
How it was run: as §1

[17] = tested on: PXR homodimer (NR concentration 270 nM)
How it was run: as §1

[18] = tested on: RARa:RXR (NR concentration 270 nM, RXRa partner concentration 90 nM)
How it was run: as §1

[19] = tested on: RARa homodimer (NR concentration 270 nM)
How it was run: as §1

[20] = tested on: RARb:RXRa (NR concentration 270 nM, RXRa partner concentration 90 nM)
How it was run: as §1

Row | Sequence | PBM binding z-score [1] | PBM binding z-score [2] | PBM binding z-score [3] | PBM binding z-score [4] | PBM binding z-score [5] | PBM binding z-score [6] | PBM binding z-score [7] | PBM binding z-score [8] | PBM binding z-score [9] | PBM binding z-score [10] | PBM binding z-score [11] | PBM binding z-score [12] | PBM binding z-score [13] | PBM binding z-score [14] | PBM binding z-score [15] | PBM binding z-score [16] | PBM binding z-score [17] | PBM binding z-score [18] | PBM binding z-score [19] | PBM binding z-score [20]
1 | CCTATTAGTTGACCATAAGGGCACCCGAAGCTCG | 0.765 | 0.567 | 0.422 | 0.491 | 0.755 | 0.457 | 0.534 | 0.375 | 0.138 | 0.172 | -0.198 | 0.504 | 0.132 | 0.825 | 1.88 | 0.521 | 0.781 | 0.981 | 1.56 | 1.2
2 | TCGAGTACGTTAGGGGCATTCAGAATGGCGTCGA | -0.212 | -0.0926 | -0.859 | 0.0159 | -1.01 | 0.403 | 0.0548 | 0.205 | 0.448 | 0.552 | 0.475 | -0.595 | -1.29 | -1.15 | -0.704 | 1.69 | 5.78 | -0.118 | -0.866 | 0.723
3 | ACTAGTTGGTCAGCCGAGGTCACACACAATTCGG | 3.43 | 3 | 2.4 | 3.32 | 0.882 | 3.85 | 2.34 | 2.6 | 0.926 | 2.06 | 1.8 | 3.12 | 0.481 | 1.14 | 3.29 | 5.43 | 2.13 | 5 | 1.82 | 3.58
4 | GCGACTGGGGCATCAGCAGGTTCCCATAACTTAA | -0.761 | -0.491 | -0.648 | 0.0504 | -1.52 | 0.27 | 0.29 | 0.35 | -0.948 | -0.176 | 3.91 | 2.88 | -0.996 | -0.982 | -0.276 | -0.549 | -0.571 | -0.272 | -0.565 | 0.421
5 | TGAATGAGGTTAAACATCAGGGAACGTGGCGTCG | 3.51 | 2.57 | -0.0319 | 1.69 | -0.0141 | 3.88 | 2.33 | 2.74 | 1.06 | 1.93 | 2.85 | 2.57 | 1.51 | 0.325 | 0.272 | 1.7 | -0.296 | 2.29 | 0.112 | 2.13
6 | CAAACTAGGTCAAGGTCACAGTCGGTTTGTGCCA | 6.76 | 5.24 | 3.28 | 4.15 | 0.607 | 6.25 | 9.88 | 8.18 | 6.72 | 8.13 | 8.39 | 8.56 | 6.22 | 2.94 | 5.11 | 5.3 | 1.75 | 5.94 | 1.99 | 5.17
7 | CCTAGTTGGTCAAAGTCACACACGCTATAGGTAC | 0.342 | 0.505 | 0.567 | 0.625 | 0.603 | 0.517 | 1.35 | 1.68 | 0.915 | 1.46 | 1.7 | 1.52 | 0.647 | 0.822 | 1.59 | 0.0775 | 0.736 | 0.303 | 1.44 | 1.42
8 | CGAACTAGGCCATTGACAGGACAGTGAATAGTAA | -0.28 | -0.21 | 0.0668 | -0.366 | -0.825 | 1.53 | 2.02 | 1.77 | 0.274 | 0.972 | 6.87 | 5.51 | 1.09 | 0.545 | 0.245 | -0.291 | 0.0591 | -0.304 | -0.0299 | 0.565
9 | GTGACTGGGGCATCAGCAGGTTACCATAACTTAA | 0.0842 | 0.236 | -0.049 | 0.942 | -0.399 | 1.75 | 1.86 | 1.89 | 0.217 | 0.996 | 4.3 | 4.9 | 0.566 | 0.266 | 0.222 | 0.254 | 0.042 | 0.669 | -0.0196 | 1.09
10 | GCTCGGAGGACAAGGTCTGAGCTTTGTCCGTAGA | -0.67 | -0.493 | -0.867 | -0.602 | -1.01 | -0.36 | -1.05 | -0.462 | -1.11 | -1 | -0.275 | -0.493 | -0.968 | -1.01 | -0.929 | -0.656 | -0.919 | -0.399 | -1.72 | 0.963
11 | ACTATTAGTTGAGACGAGGGCTACCGATAGGTTG | -0.0056 | -0.0365 | -0.197 | -0.414 | 0.162 | -0.477 | 0.7 | -0.127 | 0.174 | 0.0258 | 0.458 | 0.0737 | 0.772 | 0.929 | -0.361 | -0.232 | -0.105 | -0.544 | 0.451 | 0.191
